Measurements from PubChem BioAssay AID1159580 (chemical genetic matrix, 2015).
Values joined by “and” are separate entries in the source; they are usually repeats but may differ in a detail not shown here. Identical values can stand only once. In all, about 5,500 compounds went through this assay and about 2,000 (36%) were called active. Not shown: some 18% with an inconclusive outcome. No stated cut-off is given here; in the data, active means normalized growth mostly below about 0.91 (no sharp cut-off); inconclusive means no clear call, values can overlap the other calls; inactive means mostly above about 0.92. This is one part of the list.

Assay: chemical genetic growth profiling, strain panel (AID 1159580);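 further: tested at 20 µM; growth read once vehicle control cultures reached saturation at 30 °C; 1 = growth at the plate median or of vehicle wells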
Conditions: S. cerevisiae deletion strains, growth OD

Measured: normalized growth

CC(C)=CCOc1c2occc2cc2ccc(=O)oc12
inactive: locus YAL021C, strain ccr4, stronger effect = lower value 0.963 | locus YBR231C, strain swc5, stronger effect = lower value 0.922 | locus YCR088W, strain abp1, stronger effect = lower value 0.928 | locus YDL005C, strain med2, stronger effect = lower value 0.947 | locus YDL040C, strain nat1, stronger effect = lower value 0.934 | locus YDR069C, strain doa4, stronger effect = lower value 0.923 | locus YDR159W, strain sac3, stronger effect = lower value 0.944 | locus YDR195W, strain ref2 1.07 | locus YDR297W, strain sur2, stronger effect = lower value 0.926 | locus YDR335W, strain msn5, stronger effect = lower value 0.942 | locus YEL003W, strain gim4, stronger effect = lower value 0.929 | locus YEL037C, strain rad23, stronger effect = lower value 0.937 | locus YEL061C, strain CIN8 (second series), stronger effect = lower value 0.929 | locus YER015W, strain faa2, stronger effect = lower value 0.935 | locus YER016W, strain bim1, stronger effect = lower value 0.927 | locus YER111C, strain swi4, stronger effect = lower value 0.929 | locus YFR010W, strain ubp6, stronger effect = lower value 0.938 | locus YGL227W, strain vid30, stronger effect = lower value 0.918 | locus YHR013C, strain ard1, stronger effect = lower value 0.87 | locus YHR027C, strain rpn1, stronger effect = lower value 0.954 | locus YHR030C, strain SLT2, stronger effect = lower value 0.978 | locus YHR079C, strain IRE1, stronger effect = lower value 0.975 | locus YIL073C, strain SPO22, stronger effect = lower value 0.792 | locus YJL115W, strain asf1, stronger effect = lower value 0.922 | locus YJL154C, strain vps35, stronger effect = lower value 0.935 | locus YJL187C, strain SWE1, stronger effect = lower value 0.929
0.297 (active) and 0.984 (inactive): locus YJL095W, strain BCK1, stronger effect = lower value
active: locus YAL013W, strain DEP1, stronger effect = lower value 0.734 | locus YAL026C, strain drs2, stronger effect = lower value 0.874 | locus YAL030W, strain snc1, stronger effect = lower value 0.928 | locus YBL061C, strain skt5, stronger effect = lower value 0.892 | locus YBR009C, strain hhf1, stronger effect = lower value 0.851 | locus YBR021W, strain FUR4, stronger effect = lower value 0.74 | locus YBR023C, strain chs3, stronger effect = lower value 0.864 | locus YBR171W, strain sec66, stronger effect = lower value 0.865 | locus YBR229C, strain ROT2, stronger effect = lower value 0.896 | locus YBR279W, strain paf1, stronger effect = lower value 0.921 | locus YCL011C, strain gbp2, stronger effect = lower value 0.849 | locus YCL016C, strain dcc1, stronger effect = lower value 0.859 | locus YCL029C, strain bik1, stronger effect = lower value 0.804 | locus YCL061C, strain MRC1, stronger effect = lower value 0.876 | locus YCL069W, strain vba3, stronger effect = lower value 0.912 | locus YDL035C, strain GPR1, stronger effect = lower value 0.857 | locus YDL074C, strain BRE1, stronger effect = lower value 0.606 | locus YDL101C, strain DUN1, stronger effect = lower value 0.559 | locus YDL185W, strain tfp1, stronger effect = lower value 0.875 | locus YDL192W, strain arf1, stronger effect = lower value 0.67 | locus YDR001C, strain nth1, stronger effect = lower value 0.899 | locus YDR101C, strain arx1, stronger effect = lower value 0.808 | locus YDR137W, strain rgp1, stronger effect = lower value 0.729 | locus YDR150W, strain NUM1, stronger effect = lower value 0.899 | locus YDR162C, strain NBP2, stronger effect = lower value 0.507 | locus YDR318W, strain mcm21, stronger effect = lower value 0.649 | locus YDR334W, strain swr1, stronger effect = lower value 0.892 | locus YDR388W, stronger effect = lower value 0.837 | locus YDR392W, strain spt3, stronger effect = lower value 0.353 | locus YDR502C, strain sam2, stronger effect = lower value 0.736 | locus YER110C, stronger effect = lower value 0.728 | locus YER155C, strain BEM2 (second series), stronger effect = lower value 0.509 | locus YER155C, strain BEM2, stronger effect = lower value 0.575 | locus YER167W, strain BCK2, stronger effect = lower value 0.722 | locus YGL078C, strain dbp3, stronger effect = lower value 0.92 | locus YGL086W, strain mad1, stronger effect = lower value 0.678 | locus YGL167C, strain pmr1, stronger effect = lower value 0.887 | locus YGL173C, strain kem1, stronger effect = lower value 0.885 | locus YGL240W, strain doc1, stronger effect = lower value 0.741 | locus YGL248W, strain PDE1, stronger effect = lower value 0.672 | locus YGL253W, strain hxk2, stronger effect = lower value 0.807 | locus YGR135W, strain pre9, stronger effect = lower value 0.666 | locus YGR252W, strain gcn5, stronger effect = lower value 0.519 | locus YHR079C, strain IRE1 (second series), stronger effect = lower value 0.856 | locus YHR094C, strain hxt1, stronger effect = lower value 0.821 | locus YHR129C, strain ARP1, stronger effect = lower value 0.652 | locus YHR142W, strain chs7, stronger effect = lower value 0.679 | locus YHR200W, strain rpn10, stronger effect = lower value 0.822 | locus YIL066C, strain RNR3, stronger effect = lower value 0.697 | locus YIL125W, strain kgd1, stronger effect = lower value 0.895 | locus YIR030C, strain dcg1, stronger effect = lower value 0.842 | locus YJL092W, strain hpr5, stronger effect = lower value 0.9 | locus YJL095W, strain BCK1 (second series), stronger effect = lower value 0.898 | locus YJL129C, strain trk1, stronger effect = lower value 0.774 | locus YJL134W, strain LCB3, stronger effect = lower value 0.895 | locus YJL164C, strain tpk1, stronger effect = lower value 0.859 | locus YJL166W, strain qcr8, stronger effect = lower value 0.895 | locus YJL168C, strain set2, stronger effect = lower value 0.875 | locus YJL187C, strain SWE1 (second series), stronger effect = lower value 0.739 | locus YJR043C, strain POL32, stronger effect = lower value 0.742
